From PubChem BioAssay
HP1b chromo inh: HTS for Inhibitors of HP1-beta Chromodomain Interactions with Methylated Histone Tails; AlphaScreen HP1-beta / biotin-H3K9me3 peptide binding; Potency, µM (top dose mostly 114 µM), actives largely listed as inhibitors; hit rate 0.56% among 390,000; AID 540317, 2011; further: nearly all actives have a fitted effect of over 70% in size
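HP1-beta protein (50 nM final) preincubated 30 min at room temperature with biotinylated H3(1-18)K9me3 peptide (50 nM) in PBS pH 7.4, 0.01% Tween-20, then compound added for 30 min. AlphaScreen streptavidin donor/nickel chelate acceptor beads (10 ug/mL final), 30 min dark, luminescence read.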
JMJD2A Tudor: qHTS Assay for Inhibitors of JMJD2A-Tudor Domain | AlphaScreen JMJD2A-Tudor / H3K4me3 peptide binding | Potency, µM (titrated, usually from 114 µM), actives largely listed as inhibitors | hit rate 4.4% among 390,000; further: nearly all actives have a fitted effect of over 50% in size
Target sequence (O75164 whole entry, looked up, the tested form may be a part): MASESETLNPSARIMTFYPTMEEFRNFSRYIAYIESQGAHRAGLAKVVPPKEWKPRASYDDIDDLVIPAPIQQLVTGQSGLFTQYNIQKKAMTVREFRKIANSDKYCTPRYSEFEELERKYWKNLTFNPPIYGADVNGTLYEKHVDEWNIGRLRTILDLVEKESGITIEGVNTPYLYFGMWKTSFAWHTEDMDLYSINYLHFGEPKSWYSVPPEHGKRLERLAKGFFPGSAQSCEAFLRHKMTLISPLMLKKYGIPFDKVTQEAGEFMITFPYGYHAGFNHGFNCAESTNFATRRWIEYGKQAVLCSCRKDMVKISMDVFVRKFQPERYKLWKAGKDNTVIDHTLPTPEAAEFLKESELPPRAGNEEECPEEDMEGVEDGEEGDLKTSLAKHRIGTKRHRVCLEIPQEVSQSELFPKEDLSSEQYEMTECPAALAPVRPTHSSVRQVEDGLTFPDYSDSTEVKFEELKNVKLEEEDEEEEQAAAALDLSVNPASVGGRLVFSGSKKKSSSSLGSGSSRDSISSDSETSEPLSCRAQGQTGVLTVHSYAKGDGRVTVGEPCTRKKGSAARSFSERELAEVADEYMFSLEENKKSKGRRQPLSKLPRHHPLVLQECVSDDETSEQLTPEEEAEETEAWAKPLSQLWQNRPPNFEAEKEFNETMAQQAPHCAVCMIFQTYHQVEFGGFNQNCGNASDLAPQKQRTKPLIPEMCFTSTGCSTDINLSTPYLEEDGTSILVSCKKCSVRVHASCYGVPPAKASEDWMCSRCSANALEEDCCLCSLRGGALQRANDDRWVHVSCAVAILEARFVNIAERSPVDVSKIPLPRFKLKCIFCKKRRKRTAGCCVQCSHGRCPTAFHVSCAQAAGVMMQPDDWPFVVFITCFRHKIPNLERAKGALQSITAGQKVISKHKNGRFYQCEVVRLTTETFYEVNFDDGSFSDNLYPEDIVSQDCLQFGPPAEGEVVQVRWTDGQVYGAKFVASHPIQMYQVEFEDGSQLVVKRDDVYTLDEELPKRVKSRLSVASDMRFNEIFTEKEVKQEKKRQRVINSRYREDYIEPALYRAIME
G9a block: qHTS Assay for Inhibitors of Histone Lysine Methyltransferase G9a; Histone-lysine N-methyltransferase EHMT2 (Homo sapiens), Q96KQ7; G9a H3K9 monomethylation, AlphaScreen, 2 h; Potency, µM (doses to about 102 µM), most hits filed as inhibitors; hit rate 8.8% among 350,000; AID 504332, 2011; further: nearly all actives have a fitted effect of over 75% in size
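AlphaScreen read-out: biotin-H3K9 peptide (500 nM) methylation by 20 nM enzyme with 20 uM SAM, 2 h at room temperature after 15 min compound preincubation; anti-monomethyl H3K9 antibody plus donor/acceptor beads, 10 min dark.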
PLK1 PBD inh: qHTS for Inhibitors of PLK1-PDB (polo-like kinase 1 - polo-box domain): Primary Screen. Serine/threonine-protein kinase PLK1 (Homo sapiens), P53350. Plk1 PBD binding of FITC phosphopeptide, fluorescence polarization. Potency, µM, hits mostly inhibitors. hit rate 2.8% among 360,000. AID 720504, 2013; further: series mostly up to about 57 µM; nearly all actives have a fitted effect of over 65% in size
PI5P4Ka inh: qHTS for Inhibitors of phosphatidylinositol 5-phosphate 4-kinase (PI5P4K); PI5P4Kalpha enzyme, ADP-Glo luminescence, 60 min; stronger effect = lower value; hit rate 1.2% among 330,000; max response, %; AID 652105, 2013; active means max response of -50% or lower; inconclusive means between -30% and -50%; inactive means -30% or higher; further: value at the top dose of about 77 µM
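PI5P4Kalpha ADP-Glo assay; 5 microM ATP final; 60 min RT reaction; HEPES pH 7.4/EGTA/CHAPS, 5% DMSO; controls lacking substrate or enzyme; luminescent end-point.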
BAZ2B inh: qHTS Assay for Inhibitors of BAZ2B | hit rate 4.4% among 360,000 | Bromodomain adjacent to zinc finger domain protein 2B (Homo sapiens), Q9UIF8 | AID 504333, 2011 | Potency, µM (doses to about 114 µM), hits mostly inhibitors | AlphaScreen BAZ2B-H3K14Ac peptide displacement; further: nearly all actives have a fitted effect of over 60% in size
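BAZ2B (50 nM) with biotin-H3(5-23)K14Ac peptide (50 nM) in PBS pH 7.4, 0.01% Tween-20, preformed 30 min, then compound 30 min at room temperature; top concentration 110uM. AlphaScreen streptavidin donor/nickel chelate acceptor beads (10 ug/mL final), 20 min dark, signal read.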
12-hLO 8HQ R1: Cuvette-Based Assay for Inhibitors of 12-hLO (12-human lipoxygenase): 8HQ Series - Round 1. AID 2163, 2009. hit rate 60% among 35. Potency, µM, hits mostly inhibitors. shares compounds with BAZ2B inh. purified 12-hLO, cuvette UV 234 nm product formation;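 active means compounds that slowed 12-hLO product formation enough to yield a measured IC50 potency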
JMJD2E inh: Inhibitors of Human Jumonji Domain Containing 2E (JMJD2E): 8HQs - Round 1; AID 493212, 2011; shares compounds with BAZ2B inh; Potency, µM (top dose mostly 57 µM), actives largely listed as inhibitors; hit rate 89% among 130; JMJD2E demethylase, FDH-coupled NADH fluorescence (FDH is formaldehyde dehydrogenase)
ME-1 prolif: qHTS Assay for Compounds Blocking the Interaction Between CBF-beta and RUNX1 for the Treatment of Acute Myeloid Leukemia: ME-1 cellular proliferation | shares compounds with BAZ2B inh | ME-1 cell proliferation, ATP luminescence, 48 h | Potency, µM (highest dose often 56.1 µM), actives largely listed as inhibitors | hit rate 20% among 140
Numbers stand for hits; – = inactive; ? = inconclusive; · = no result given; [ ] = dose if it differs, or a comment. An excerpt weighted towards active compounds, which were near 12% of everything screened. Unless noted, the call rests on the fitted dose curve; in most records, active means well fitted curve in the direction sought with a large enough effect; inconclusive means small, poorly fitted or top-dose-only effect, or another doubt; inactive means no such curve, though single readings can be large; an effect the other way counts as inactive or inconclusive.

SMILES | HP1b chromo inh | JMJD2A Tudor | G9a block | PLK1 PBD inh | PI5P4Ka inh | BAZ2B inh | others
Cn1c(=O)oc2cc(S(=O)(=O)N3CCC(C(=O)Nc4ccc(F)c(Cl)c4)CC3)ccc21 | – | – | – | · | · | –
CC(C)CNC(=O)C1(C)CCCN1C(=O)c1c(Cl)cccc1Cl (configuration not stated) | · | · | · | – | – | ·
O=[N+]([O-])c1cc(C(F)(F)F)cc([N+](=O)[O-])c1NCCN1CCNCC1 | – | – | –[0.501 µM] | – | – | –
CC(=O)NC(c1ccco1)c1cc(Br)c2cccnc2c1O (configuration not stated) | · | · | –[12.7 µM] | · | · | 28µM | 12-hLO 8HQ R1=2µM;JMJD2E inh=29µM
CC(=O)NC(c1ccco1)c1cc(Cl)c2ccc(N(C)C)nc2c1O (configuration not stated) | · | · | ? | · | · | 50µM | 12-hLO 8HQ R1=–;JMJD2E inh=20µM
CC(=O)NC(c1cc(Cl)c2cccnc2c1O)C(C)C (configuration not stated) | – | ? | –[12.7 µM] | · | · | 79µM | 12-hLO 8HQ R1=2.6µM;JMJD2E inh=23µM
O=[N+]([O-])c1ccc(O)c(/C=N/NC2=NS(=O)(=O)c3ccccc32)c1 | – | 20µM | ? | – | – | 1.8µM | ME-1 prolif=?
CN1CCCC1CCNc1ncnc2ccc(-c3ccc4c(c3)OCO4)cc12 (configuration not stated) | · | – | · | · | · | ·
CCC(=O)NC(c1cc(Cl)c2cccnc2c1O)c1cccn1C (configuration not stated) | · | ? | · | · | · | · | 12-hLO 8HQ R1=3.8µM;JMJD2E inh=–
CCCCN1C(=O)C(CC(=O)NC2CCCC2)CC(C(=O)N2CCCCCC2)=C1C (configuration not stated) | · | · | · | · | – | ·
S=C(NCc1ccco1)N1CCOCC1 | – | – | – | – | – | – | ME-1 prolif=–
Nc1nc(-c2ccccc2)c(N=Nc2ccccc2Cl)s1 | 18µM | 13µM | 10µM | – | – | 10µM | ME-1 prolif=–
COc1ccc(CNC(=O)CCc2c(C)nc3nc(CNC(=O)OC(C)(C)C)nn3c2C)cc1 | – | – | – | · | · | –
CCN(CC)S(=O)(=O)c1ccc(=O)n(CC(=O)N2Cc3ccccc3CC2C(N)=O)c1 (configuration not stated) | – | – | – | – | – | –
Cc1ccsc1/C=N/n1cnnc1 | – | – | – | – | – | –
C#CCN1Cc2ccccc2Oc2cc(Br)ccc2S1(=O)=O | – | – | · | – | – | ·
COc1cccc(C2=Cc3ccc(F)cc3C(CC(C)=O)N2c2ccc(C#CC3(O)CCCCC3)cc2)c1 (configuration not stated) | · | · | · | – | – | ·
COc1ccc(C(=O)N(c2ccc(C)cc2)S(=O)(=O)c2ccc(C)cc2)cc1 | – | – | – | · | · | –
COc1ccc(/C=C(/C#N)C(=O)Nc2cccc(C)c2C)cc1C(=O)O | – | – | –[12.7 µM] | – | – | –
C[C@]12CC[C@@H]3c4ccc(O)cc4CC[C@H]3[C@@H]1C[C@H](O)C2O (some centres not stated) | · | · | – | · | · | ·
Cc1cccc(Nc2c3c(nc4ccccc24)CCC3)c1 | – | – | – | – | – | –
COCC(C)n1c(C)cc(C(=O)COC(=O)c2nn(C)c(=O)c3ccccc23)c1C (configuration not stated) | – | – | · | – | – | ·
CC[C@@H]1C/C=C\Cc2ccccc2[C@@H](C(=O)C[C@@H](O)CC(C)=O)OC1=O | – | – | · | – | – | ·
CCC(=O)NC(c1ccco1)c1cc(Cl)c2cccnc2c1OC (configuration not stated) | – | – | –[12.7 µM] | · | · | – | 12-hLO 8HQ R1=–;JMJD2E inh=32µM
Cc1[nH]c2ccccc2c1CCCO | – | – | – | – | – | –
SMILES | HP1b chromo inh | JMJD2A Tudor | G9a block | PLK1 PBD inh | PI5P4Ka inh | BAZ2B inh | others
COCCn1c(=O)c(-c2ccc(Cl)cc2)nc2cnc(OC)nc21 | · | · | –[12.7 µM] | · | · | ·
C[C@@H]1CNC(=O)c2c(C(=O)NCC(=O)OC(C)(C)C)ncn21 | · | · | · | – | – | ·
CN1CCN(c2ccc([N+](=O)[O-])cc2C(=O)N2CCCCC2)CC1 | – | – | – | – | – | –
CCCC(=O)c1cc(O)c(O)cc1O | · | · | · | · | · | · | ME-1 prolif=–
CC(C)(C)OC(=O)NCCc1onc(-c2cccc([N+](=O)[O-])c2)c1C(=O)O | · | · | · | – | – | ·
CCN1CCN(c2ccc(S(=O)(=O)N3CCCCC3)cc2NC(=O)CCNC(C)=O)CC1 | – | – | · | – | – | ·
CC(=O)NC(c1cc(Cl)c2cccnc2c1O)C1CC1 (configuration not stated) | – | ? | –[12.7 µM] | · | · | 32µM | 12-hLO 8HQ R1=3µM;JMJD2E inh=18µM
Cc1ccc(C(=O)N2CCN(c3ccc(C(F)(F)F)cn3)CC2)cc1 | – | – | – | – | – | –
CC(=O)NC(c1ccco1)c1cc(Cl)c2cccnc2c1O (configuration not stated) | · | · | –[12.7 µM] | · | · | 32µM | 12-hLO 8HQ R1=3µM;JMJD2E inh=32µM
CC(=O)NC(c1cc(F)c2cccnc2c1O)C(C)C (configuration not stated) | · | · | –[12.7 µM] | · | · | 79µM | 12-hLO 8HQ R1=–;JMJD2E inh=20µM
CCNC(=S)Nc1ccc(C)c(S(=O)(=O)Nc2ccccc2OC)c1 | – | – | · | – | – | –
CC1(C)N([O-])C2=C(CCCC2)[N+]1=O | – | – | ? | – | – | ? | ME-1 prolif=–
CCCCCSc1nncc(=O)[nH]1 | – | – | ? | – | · | –
CN=c1scc(-c2ccccc2F)n1/N=C/c1ccc(O)c(O)c1O | 28µM | 32µM | 13µM | 5.3µM | -54 | 7.9µM | ME-1 prolif=4.5µM
CC(=O)NC(C)c1cc(F)c2cccnc2c1O (configuration not stated) | – | 79µM | ? | · | · | 22µM | 12-hLO 8HQ R1=–;JMJD2E inh=23µM
N#CC(C#N)=Cc1ccc(OC(=O)c2ccccn2)cc1 | – | 7.9µM | 2.5µM | – | – | 8.9µM | ME-1 prolif=?
CCCCC(=O)NC(c1ccccc1Cl)c1ccc2cccnc2c1O (configuration not stated) | – | – | · | – | – | –
Nc1nc(-c2ccccc2)c(N=Nc2cccc3ccccc23)s1 | ? | 11µM | 10µM | – | – | 8.9µM | ME-1 prolif=–
NC[C@@H](O)c1ccc(O)c(O)c1 | · | 89µM | ? | · | · | · | ME-1 prolif=–
